Most compounds without a hit are left out; they make up all but 12% or so of the library.
L3MBTL1 block – blocks human L3MBTL1 | Q9Y468 | Potency, µM (top dose mostly 57.1 µM), for the others: at the top dose activity, negative = inhibition, actives largely listed as inhibitors | AID 485360 | hit rate 0.66% among 230,000 | AlphaScreen L3MBTL1–H3K9me1 peptide binding; also: % is scaled to controls: 0 for no effect and ±100 for the full control effect; nearly all actives have a fitted effect of over 60% in size
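L3MBTL1 50 nM + b-AHA-H3(1-15)K9me1 75 nM, 30 min RT; compound added, 30 min RT; streptavidin donor/Ni-chelate acceptor beads 10 ug/mL each final, 30 min RT dark; AlphaScreen read.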
Sfp PPTase inh – inhibitors of Bacillus subtilis Sfp phosphopantetheinyl transferase | Q9F4F7 | Biochemical Sfp PPTase activity, qHTS | Potency, µM, without a hit: largest response in the series, negative = inhibition, hits mostly inhibitors | hit rate 3.5% among 310,000 | AID 1490;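 also: the enzyme is Sfp with the accession as filed and its product quenches rhodamine fluorescence; 0% = enzyme reaction without inhibitor and -100% = no enzyme wells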
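After 15 min at room temperature with compound, 15 nM Sfp received 5 uM rhodamine-CoA plus 12.5 uM BHQ-2-ybbR (50 mM Hepes pH 7.6, 10 mM MgCl2). Rate came from the fluorescence difference over 30 min, ex 525/em 598 nm.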
BAZ2B block – blocks human BAZ2B; AID 504333; Q9UIF8; hit rate 4.4% among 360,000; Potency, µM (series often up to 114 µM), without a hit: top-dose activity change, negative = inhibition, actives largely listed as inhibitors; AlphaScreen BAZ2B-H3K14Ac peptide displacement; also: % is scaled to controls: 0 for no effect and ±100 for the full control effect; nearly all actives have a fitted effect of over 60% in size
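AlphaScreen luminescence quantifies BAZ2B engagement of H3K14Ac peptide; the protein and biotinylated peptide are both at 50 nM final, buffer PBS pH 7.4 with 0.01% Tween-20, all steps at room temperature.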
JMJD2A Tudor inh – JMJD2A Tudor domain (human) inhibition | O75164 | AlphaScreen JMJD2A-Tudor / H3K4me3 peptide binding | Potency, µM (series often up to 114 µM), without a hit: at the top dose activity change, negative = inhibition, usual class: inhibitors | hit rate 4.4% among 390,000; also: % is scaled to controls: 0 for no effect and ±100 for the full control effect; nearly all actives have a fitted effect of over 50% in size
G9a inh – blocks human histone lysine methyltransferase G9a; G9a H3K9 monomethylation, AlphaScreen, 2 h; Q96KQ7; hit rate 8.8% among 350,000; Potency, µM (highest dose often 102 µM), without a hit: at the top dose activity, negative = inhibition, hits mostly inhibitors; also: % is scaled to controls: 0 for no effect and ±100 for the full control effect; nearly all actives have a fitted effect of over 75% in size
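G9a (20 nM) preincubated 15 min RT with compounds, then 500 nM biotinylated H3K9 peptide and 20 uM SAM added; 2 h RT reaction. Monomethyl-H3K9 product detected by AlphaScreen with anti-H3K9me1 antibody, streptavidin donor and anti-rabbit IgG acceptor beads.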
HP1b binding inh – blocks HP1-beta chromodomain binding to methylated histone tails; hit rate 0.56% among 390,000; Potency, µM (series often up to 114 µM), for the others: at the top dose activity change, negative = inhibition, most hits filed as inhibitors; AlphaScreen HP1-beta / biotin-H3K9me3 peptide binding; P83916; also: nearly all actives have a fitted effect of over 70% in size
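HP1-beta protein (50 nM final) preincubated 30 min at room temperature with biotinylated H3(1-18)K9me3 peptide (50 nM) in PBS pH 7.4, 0.01% Tween-20, then compound added for 30 min. AlphaScreen streptavidin donor/nickel chelate acceptor beads (10 ug/mL final), 30 min dark, luminescence read.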
* = called active by the depositor; ? = inconclusive; / = no result given; ! = not confirmed by another sample; [ ] = remark or other dose. Calls follow the shape of the dose curve; as a rule, active = well fitted curve in the direction sought with a large enough effect; inconclusive = small, poorly fitted or top-dose-only effect, or another doubt; inactive = no such curve, though single readings can be large; an effect the other way counts as inactive or inconclusive. Potency is read from the fitted curve at half-maximal effect.

SMILES | L3MBTL1 block | Sfp PPTase inh | BAZ2B block | JMJD2A Tudor inh | G9a inh | HP1b binding inh
CCOC(=O)CC(=O)Nc1ccc(Br)cc1C(=O)O | 5.1% | 2.1% | 11.1% | 56.2µM* | ? | -0.3%
COCCn1c(CCc2ccccc2)n[nH]c1=S | -6.5% | 11.8% | 0.5% | ? | -6.7% | 14.3%
CC(=O)c1ccc(N/N=C2/CCCNC2=O)cc1 | 3.5% | 16.1% | -1.5% | -30.3% | 25.3% | 35.8%
CC12CCC(C(=O)NCCCn3ccnc3)(OC1=O)C2(C)C (centres undefined) | -0.4% | 3.8% | -2.5% | -26.0%[11.4 µM] | 15.8µM* | -4.1%
O=C(Cc1nc2ccccc2s1)c1ccc(O)cc1O | -12.5% | 50.1µM* | -2.7% | / | ? | /
CCOC(=O)c1[nH]c(C)c(/C(O)=C2\C(=O)C(=O)N(CCN(C)C)C2c2ccc(C)o2)c1C (centres undefined) | 1.6% | -1.7% | -34.7% | ? | 39.8µM* | 5.8%
O=C(Nc1cccc(Cl)c1N1CCCC1)c1ccc(Br)o1 | / | 0.3% | ? | 1.8% | ? | 3.5%
Cc1ccc(-c2csc(/C(C#N)=C/Nc3ccc4c(c3)OCCO4)n2)cc1 | 1.5% | 7.4% | -22.3% | -21.4% | -14.3% | 18.3%
C/C=C1/NN(CCCN2CCN(c3cccc(Cl)c3)CC2)C(=O)N1CCOc1ccccc1 | / | -6.9% | / | / | ? | /
COc1cccc(NC(=O)c2oc3ccccc3c2NC(=O)c2ccc(C(F)(F)F)cc2)c1 | / | / | -6.3% | -13.6% | -13.6%[59 µM] | 30.2%
CC(=O)Nc1cccc(O)c1 | 6.1% | 14.1% | 6.8% | -9.7% | -2.5%[0.501 µM] | 66.2%
Oc1c(CN2CCc3ccccc3C2)cc(Cl)c2cccnc12 | / | -21.6% | 8.91µM* | 25.1µM* | 44.7µM* | 25.6%
COc1ccc(-c2cc(=O)oc3cc(OC(C)C(=O)NC(Cc4c[nH]c5ccc(O)cc45)C(=O)O)ccc23)cc1 (centres undefined) | -7.6% | -3.8% | 50.1µM* | -26.5% | 50.1µM* | -0.1%
Cc1cc(C(C#N)c2cccc(Cl)c2)n2ncnc2n1 (centres undefined) | -4.1% | 11.0% | ? | ? | 8.91µM* | -6.4%
Cc1cc(NC(=O)Nc2nnc(N(C)Cc3ccccc3)s2)ccc1Br | / | / | 35.8% | 19.2% | 38.9%[59 µM] | 49.1%
Brc1ccccc1OCCCCCN1CCOCC1 | / | -28.3% | 56.2µM* | 4.47µM* | 39.8µM* | ?
Cc1nc2ccccn2c1C(=O)NNC(=O)Nc1ccccc1 | / | 3.3% | -18.1% | -1.7% | 50.1µM* | 26.3%
CC(C)Oc1ccc(C(=O)/C=C2/C(=O)Nc3ccccc32)cc1 | / | -21.2% | ? | ? | 39.8µM* | -4.4%
Cc1ccc2c(c1)-c1nc(-c3ccc4c(c3)NC(=O)CO4)cc(-c3ccc(F)cc3)c1CO2 | / | / | -17.2% | -4.5% | -4.6%[59 µM] | 19.5%
Cc1c2cnn(CC(=O)N3CCCCC3)c(=O)c2c(C)n1Cc1ccc(Cl)cc1 | / | / | 2.7% | 2.7% | 1.7%[59 µM] | 29.0%
O=C(Cc1ccccc1)n1nc(-c2ccco2)nc1SCc1ccccc1 | / | 13.2% | -37.4% | 89.1µM* | 26.5%[12.7 µM] | 20.2%
COc1ccc(OC)c(Nc2nc(-c3c(C)nc4ncccn34)cs2)c1 | / | ? | ? | ? | 28.2µM* | -0.4%
Cc1cc(O)cc2c1C(=O)/C(=C/c1ccco1)O2 | / | -10.4% | ? | ? | ? | -30.8%
CCC(=O)Nc1ccc(S(=O)(=O)Nc2nccs2)cc1 | -9.5% | 8.8% | ? | -8.3% | / | 47.6%
O=S(=O)([O-])CCC[n+]1c(SCCCS(=O)(=O)O)sc2ccc(Cl)cc21 | 7.8% | 3.16µM* | ? | 79.4µM* | 25.1µM* | 59.3%
CCC1C(=O)N(c2nc(C)cc(C)n2)N=C1C (centres undefined) | / | 56.2µM* | ? | 11.2µM* | 20µM* | 31.2%
CCCCCCCCCCCCCCC[C@@H](O)[C@@H](N)CO | / | 44.7µM*! | / | -12.4% | 2.0%[59 µM] | -11.1%
COc1cc(OC)cc(N2C(=O)N(CC(=O)c3ccc(F)cc3)c3ccccc3S2(=O)=O)c1 | / | / | -23.7% | -27.3% | -0.8%[59 µM] | 24.1%
O=C(CNc1cccc2ccccc12)N/N=C/c1cccc(Oc2ccccc2)c1 | -8.5% | -3.8% | ? | ? | 10µM* | -4.5%

High-throughput results from PubChem BioAssay.
